{"source": "PubChem BioAssay AID1117293", "about": "(Broad Institute, 2014)", "note": "Measured potencies and affinities stand elsewhere. Results filed as inconclusive are left out. Values without a mark were called inactive. The source made the active and inactive calls.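 How the source made its calls: active means cytotoxic in every repeat run, with fitted half-maximal concentration at most twice the top tested dose; inconclusive means runs disagree, or flat partial drop, or poor curve fit; inactive means inactive in every run.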", "data": [{"assay": "embryonic kidney cell viability loss – CellTiter-Glo luminescence, dry powder, set 20, cytotoxicity control, dose response (AID 1117293)", "conditions": "HEK293T viability, CellTiter-Glo ATP luminescence, 72 h; series mostly up to 26 µM; activity change, negative = cytotoxicity: at the top concentration", "units": {"activity change, negative = cytotoxicity": "%"}, "values": [{"smiles": "CC(=O)N1CCN(C(=O)C2(NC(=O)Nc3ccc(F)cc3)CCCC2)CC1", "activity change, negative = cytotoxicity": -2.16}, {"smiles": "COc1ccc(C(=O)Nc2cc(C(F)(F)F)ccc2N2CCOCC2)cc1S(=O)(=O)O", "activity change, negative = cytotoxicity": -8.67}, {"smiles": "CC(=O)N1CCN(C(=O)C2(NC(=O)Nc3cccc(C(F)(F)F)c3)CCCCC2)CC1", "activity change, negative = cytotoxicity": -5.58}, {"smiles": "Cc1ccc(NC(=O)NC2(C(=O)N3CCNCC3)CCCCC2)cc1", "activity change, negative = cytotoxicity": 0.421}, {"smiles": "CC(=O)N1CCN(C(=O)C2(NC(=O)Nc3ccccc3)CCCC2)CC1", "activity change, negative = cytotoxicity": 4.55}, {"smiles": "CC(=O)N1CCN(C(=O)C2(NC(=O)Nc3ccc(C(F)(F)F)cc3)CCCC2)CC1", "activity change, negative = cytotoxicity": -14.6}, {"smiles": "COc1ccc(C(=O)O)cc1S(=O)(=O)Nc1ccc(N2CCCCC2)cc1C(F)(F)F", "activity change, negative = cytotoxicity": 4.22}, {"smiles": "O=[N+]([O-])c1cccc(S(=O)(=O)Nc2cc(C(F)(F)F)ccc2N2CCCCC2)c1", "activity change, negative = cytotoxicity": -23.7}, {"smiles": "CC(=O)N1CCN(C(=O)C2(NC(=O)NC(C)(C)C)CCCCC2)CC1", "activity change, negative = cytotoxicity": -21.7}, {"smiles": "COc1ccc(S(=O)(=O)Nc2cc(C(F)(F)F)ccc2N2CCCCC2)cc1", "activity change, negative = cytotoxicity": -15.2}, {"smiles": "COc1ccc(C(=O)Nc2cc(C(F)(F)F)ccc2N2CCCC2)cc1S(=O)(=O)O", "activity change, negative = cytotoxicity": -14.3}, {"smiles": "O=S(=O)(Nc1cc(C(F)(F)F)ccc1N1CCCCC1)c1ccc(C(F)(F)F)cc1", "activity change, negative = cytotoxicity": -43.1}, {"smiles": "COc1ccc(C(=O)O)cc1S(=O)(=O)Nc1cc(C(F)(F)F)ccc1N1CCOCC1", "activity change, negative = cytotoxicity": -19.9}, {"smiles": "COc1ccc(C(=O)Nc2ccccc2N2CCCCC2)cc1S(=O)(=O)O", "activity change, negative = cytotoxicity": -2.25}, {"smiles": "CC(=O)N1CCN(C(=O)C2(NC(=O)Nc3ccc(C)cc3)CC2)CC1", "activity change, negative = cytotoxicity": -6.62}, {"smiles": "CC(=O)N1CCN(C(=O)C2(NC(=O)Nc3ccc(C(C)C)cc3)CCCCC2)CC1", "activity change, negative = cytotoxicity": -3.9}, {"smiles": "CC(=O)N1CCN(C(=O)C(C)(C)NC(=O)Nc2ccc(C)cc2)CC1", "activity change, negative = cytotoxicity": -10.8}, {"smiles": "CC(=O)N1CCN(C(=O)C2(NC(=O)Nc3ccccc3F)CCCCC2)CC1", "outcome": "inactive"}, {"smiles": "COc1ccc(C(=O)O)cc1S(=O)(=O)Nc1cccc(N2CCCCC2)c1C(F)(F)F", "activity change, negative = cytotoxicity": 10.9}, {"smiles": "COc1ccc(C(=O)O)cc1S(=O)(=O)N1CCN(c2ccc(C(F)(F)F)cc2N)CC1", "activity change, negative = cytotoxicity": 8.49}, {"smiles": "Cc1ccc(NC(=O)NC2(C(=O)N3CCN(c4ccccc4)CC3)CCCCC2)cc1", "activity change, negative = cytotoxicity": 3.02}, {"smiles": "CC(=O)N1CCN(C(=O)C2(NC(=O)Nc3ccc(C(C)C)cc3)CCCC2)CC1", "activity change, negative = cytotoxicity": 4.56}, {"smiles": "Cc1ccc(NC(=O)NC2(C(=O)N3CCOCC3)CCCCC2)cc1", "activity change, negative = cytotoxicity": -8.01}, {"smiles": "O=C(Nc1cc(C(F)(F)F)ccc1N1CCCCC1)c1ccc(S(=O)(=O)O)cc1", "activity change, negative = cytotoxicity": 8.17}]}]}
